According to the supplement of paper PMC6555819:

Columns and labels:
Assay in all cases: PBM binding z-score (relative to random genomic background probes); higher = stronger binding; sequences stand for … in GC…GCGATTGACAGCGTAGAATGAAGG
[1] = system: PPARg:RXRa DBDmut IVT, anti-RXR (DBD mutation: RXRa K156A/R161A, NR concentration 270 nM, RXRa partner concentration 90 nM)
Outline: (§1)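 On custom Agilent 4×180K arrays, double-stranded probes with 34-nt variable regions carried direct-repeat seeds, single-nucleotide variants, half-site ablations or random human genomic background. Ligand-free nuclear receptor dimers were applied for 1 h, and binding was read with antibodies against each partner (one per run). Binding z-scores come from regression-normalized fluorescence, with the random background probes as reference.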

[2] = system: PPARg:RXRa IVT, anti-PPARg (NR concentration 270 nM, RXRa partner concentration 90 nM)
Outline: as §1

[3] = system: PPARg DBDmut:RXRa IVT, anti-PPARg (DBD mutation: PPARg1 K132A/R137A, NR concentration 270 nM, RXRa partner concentration 90 nM)
Outline: as §1

[4] = system: PPARg DBDmut IVT, anti-PPARg (DBD mutation: PPARg1 K132A/R137A, NR concentration 270 nM)
Outline: as §1

[5] = system: PPARg homodimer (NR concentration 180 nM)
Outline: as §1

[6] = system: PXR:RXRa (NR concentration 270 nM, RXRa partner concentration 90 nM)
Outline: as §1

[7] = system: PXR homodimer (NR concentration 270 nM)
Outline: as §1

[8] = system: RARa:RXR (NR concentration 270 nM, RXRa partner concentration 90 nM)
Outline: as §1

[9] = system: RARa homodimer (NR concentration 270 nM)
Outline: as §1

[10] = system: RARb:RXRa (NR concentration 270 nM, RXRa partner concentration 90 nM)
Outline: as §1

Row | Sequence | PBM binding z-score [1] | PBM binding z-score [2] | PBM binding z-score [3] | PBM binding z-score [4] | PBM binding z-score [5] | PBM binding z-score [6] | PBM binding z-score [7] | PBM binding z-score [8] | PBM binding z-score [9] | PBM binding z-score [10]
1 | TCAGACAGGTGAAGGTAACTAAGGTACGCAGTCG | 2.56 | 1.27 | 0.501 | 0.42 | 0.309 | 0.646 | 0.152 | 1.22 | 0.362 | 1.24
2 | TCTTGTTGGTCACGGAGGTCACACACGACGGGTA | 2.92 | 4.57 | 2.15 | 2.59 | 4.65 | 5 | 2.43 | 5.34 | 3.1 | 4.17
3 | TCATATAGGTAACAGGTGAAAGTCGGTGTGGTAA | 5.02 | 4.81 | 0.985 | 1.02 | 1.4 | 0.896 | 0.535 | 0.876 | 1.18 | 1
4 | AGAATGAGGTTATTAAGATCAGTGAATTGCGGTC | 3.14 | 2.61 | 0.948 | 0.175 | 1.22 | 1.37 | 0.788 | 1.35 | 0.44 | 1.31
5 | ATCGGAAGGTCGTGAGGTGAGTATACAGAAAGGC | -0.372 | 1.37 | -0.0584 | 0.491 | 1.77 | 1.71 | 0.639 | 2.72 | 1.05 | 2.83
6 | CCTTGCAGGCCAGGGTCACTCAAGCATTTCGCTT | 1.64 | 1.87 | -0.933 | -1.48 | 0.75 | 2.65 | -0.433 | 3.33 | -0.43 | 2.79
7 | ATCGAAAGGTCGAGGTGAGTGTAGAGAAAGGGAA | 0.382 | 2.47 | 0.918 | -0.292 | 2.56 | 3.28 | 0.73 | 3.41 | 1.1 | 3.97
8 | CGAACTAGGTAATTGACAGGACAGTGAATAGTAA | 5.41 | 4.17 | 0.954 | 0.672 | 0.615 | -0.222 | -0.131 | -0.274 | 0.178 | -0.185
9 | TCATATAGGTAAACAGGTGAAAGCCCGTAAGTTA | 4.79 | 4.53 | 1.26 | 0.658 | 0.824 | 0.744 | 0.0524 | 1.07 | 1.58 | 0.738
10 | ACTTTTAGTTGAGACGAGGGCAACCGATAGGTTG | 0.771 | 0.663 | 1.4 | 1.16 | 0.208 | 1.33 | 0.341 | 1.59 | 0.167 | 1.24
11 | ATCTCTAGGTAACCAAGTTCAGCGAATGCCGAAC | 3.55 | 2.95 | 1.37 | 0.686 | 0.704 | 2.02 | 1.3 | 1.04 | 0.165 | 1.34
12 | TCGAGTAGGTTAGTCGGGGGATTCAGCCAACATA | 2.61 | 3.13 | 3.86 | 5.11 | 0.49 | 0.855 | 0.0667 | 0.615 | 0.264 | 0.779
13 | AGCTCTAGGTAAGACTCAGTTCAGTGAAGAACGC | 2.37 | 0.56 | -0.869 | 0.622 | -0.0493 | 0.744 | 0.904 | -0.0214 | -0.00994 | -0.0595
14 | TCATATAGATAAATGCTAGGTGAAAGTCCGATCT | 2.73 | 0.677 | 0.125 | 0.81 | 0.438 | 0.417 | 0.256 | 0.494 | 1.19 | 0.184
15 | ACAGACAGGTGATGCAGGTAACTCAGGCTATCAT | 0.0988 | 0.729 | 0.0271 | 0.231 | 0.328 | -0.33 | 0.04 | -0.107 | 0.231 | -0.0709
16 | CAATCTAGGTCAAGGTCAAAGTCGGTTTGTGCCA | 8.63 | 8.84 | 5.16 | 1.26 | 4.33 | 5.3 | 1.93 | 5.63 | 1.12 | 4.9
17 | CGAACTAGGTCATTGATAGGACAGTGAATAGTAA | 7.92 | 8.26 | 4.2 | 1.01 | 1.71 | 1.43 | 0.351 | 1.93 | 0.346 | 3.4
18 | CGAAATAGGTCAGAACAGGACAGTGAAGGATGAT | 6.51 | 6.4 | 1.62 | 1.69 | 1.47 | 1.69 | 0.395 | 1.87 | 1.05 | 3.71
19 | ATCGAAAGGTCGTGTGGTGAGTATACAGAAAGGC | 0.568 | 1.69 | 2.41 | 1.23 | 2.3 | 3.25 | 0.999 | 3.74 | 1.51 | 3.6
20 | ACTAGTTAGTCAGCTGAGGTCACACACAATTCGG | 0.771 | 2.31 | 0.856 | 0.622 | 2.26 | 5.14 | 1.6 | 5.01 | 1.35 | 3.3
21 | ACAGACAGGTCATGAAGGTAACTCAGGCTATCAT | 1.59 | 2.7 | 1.81 | 1.12 | 1.73 | 2.95 | 0.934 | 3.74 | 0.881 | 3.9
22 | ACAGACACGTGAGTGAAGGTAACTCAGCTGGACG | -0.453 | -0.172 | -0.0263 | 0.112 | -0.539 | -0.408 | -0.777 | -0.0459 | -0.522 | -0.255

Row | Sequence | PBM binding z-score [1] | PBM binding z-score [2] | PBM binding z-score [3] | PBM binding z-score [4] | PBM binding z-score [5] | PBM binding z-score [6] | PBM binding z-score [7] | PBM binding z-score [8] | PBM binding z-score [9] | PBM binding z-score [10]
23 | TCTTGTACATCAAGCAGGTTAAGAAAGCCTGAGT | 1.65 | 0.61 | 0.553 | 1.57 | 0.286 | 0.6 | 0.247 | 0.598 | -0.095 | 0.538
24 | TAGCCTAGGTCATTCTGGGGCCAGTATAGAAAGC | 1.71 | 2.77 | 0.208 | 0.242 | 0.886 | 2.29 | -0.248 | 2.76 | -0.372 | 3.67
25 | TAGCCTAGGTCATTGAGCCAGTATAGTACGCATC | 1.41 | 2.41 | 0.454 | 0.0795 | 0.0834 | 1.53 | -0.111 | 2.18 | -0.419 | 3.6
26 | TCGAGTAGGTTACCAAAGGGGCATTCAGCTTTCT | 3 | 2.74 | 0.155 | 0.119 | 0.4 | 0.735 | -0.508 | 0.81 | -0.941 | 1.37
27 | CCTACTGGGCCAAAAAGGTGATTGATGCCGATAA | 2.58 | 2.98 | -0.0281 | -0.242 | 0.459 | -0.0996 | -0.324 | -0.0994 | -0.0492 | 0.271
28 | GCAAGTTGGTCAGTAAAAGGTCACACACCGGTCG | 1.27 | 2.7 | 0.611 | 0.159 | 4.55 | 5.2 | 1.01 | 5.84 | 1.75 | 4.17
29 | CCTACTGGGACAAAGGTCATTGATTCCAATGCTC | 5.4 | 7.14 | 1.81 | 1.06 | 4.59 | 5.27 | 2.24 | 6.06 | 2 | 4.45
30 | CCTACTGGGCCAAAATGGTCATTGATGCCGATAA | 2.55 | 2.95 | -0.67 | -0.0275 | 0.212 | -0.439 | -0.289 | 0.45 | 0.0345 | 0.172
31 | CGTCCAATGTCAAAGGTCAGTGAAGAGATGACGG | 0.671 | 3.16 | 0.777 | 0.834 | 4.53 | 4.53 | 0.54 | 6.27 | 2 | 4.36
32 | CAAACTAGGTAACCGGAAGGTCAAAGTCCGCATG | 6.68 | 6.36 | 1.05 | 1.34 | 3.53 | 3.95 | 1.57 | 4.88 | 1.78 | 3.35
33 | TCTTGTAGATCAAAGTTTAAGAAAGCCGAAGCCT | 2.31 | 1.66 | 0.921 | 0.574 | 0.293 | 0.685 | 0.403 | 0.864 | 0.333 | 0.69
34 | GCGACTGGGGCAAAGCAGGTTACCTTAAGGTTGG | 4.98 | 3.47 | -0.487 | -1.22 | -0.599 | 0.288 | -0.563 | 0.523 | -0.791 | 0.877
35 | CGTCCAAGTTCAAGGTAACGTAACAGAAAGCAGC | 0.65 | 0.654 | 0.76 | 0.315 | 1.63 | 2.73 | 1.61 | 1.95 | 0.657 | 3.36
36 | CGTCCAAGGTCAGAGATGTCAGTGAATGCCGAGT | 2.09 | 2.19 | -0.242 | -0.744 | 0.984 | 2.43 | 1 | 2.65 | 0.429 | 4.54
37 | GCGCCTGGGGCATCAGCAGGTTACCATAACTTAA | -0.452 | -0.359 | -1.03 | -1.67 | -0.0775 | 0.0887 | -0.879 | 0.514 | -1.02 | 0.937
38 | ATCTCTAGGGAACCAAGTTCAGTGAATGCCGAAC | 0.604 | 0.283 | 0.0886 | 0.863 | 0.45 | 1.24 | 1.73 | 0.461 | 0.0341 | 0.674
39 | GCGACTGGGGCATCAGCAGGTGACCATAACTTAA | 4.17 | 3.33 | -0.697 | -0.862 | 0.0227 | -0.51 | -0.76 | -0.136 | -0.252 | 0.702
40 | CCGTCTGGGGCATAAGGTTACCATAAGCCAGCCC | 1.52 | 1.84 | -1.52 | -1.72 | 0.475 | 0.566 | -0.335 | 1.39 | -0.41 | 1.84
41 | CAAACAGGGTCAGCTAGGCCAGAGTAGGGACGGC | 2.12 | 2.9 | 0.368 | 0.041 | 1.74 | 2.42 | 0.185 | 3.18 | 0.11 | 3.96
42 | CCTAGCAGGCCAATCTGGGTCAATCAAGGCTTGA | 3.86 | 4.7 | -0.527 | -1.3 | 0.323 | 0.743 | -0.691 | 2.06 | -0.918 | 1.31
43 | AGTCAAAGCTCACTAGGTAACGTAAGATTCAGCT | 1.92 | 2.79 | 0.267 | -0.313 | -0.462 | -0.363 | -0.294 | -0.364 | -0.0387 | -0.0625
44 | TTACCAGGGTGAAAGGTCGTTGATGCACGCCTTG | 2.27 | 4.77 | 0.849 | 0.523 | 3.33 | 4.25 | 0.522 | 5.93 | 0.262 | 2.59
